# Screening data deposited in PubChem by Center for Chemical Genomics, University of Michigan.
# The entries come from a sample that favours hits as a whole.
# Dicer inh: inhibitors of human Dicer processing of pre-microRNA; z-score at 25 µM; hit rate 6% among 47,000; Q9UPY3; cat-ELCCA pre-miR-21 Dicer processing, chemiluminescence; stronger effect = higher value; in the data active means z-score above about 3, passing the limit was not always enough;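 further: plate controls were vehicle for no effect and no enzyme for full effect; higher signal means more uncleaved substrate so more Dicer inhibition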
# Starred values were filed as active, the others as inactive.
SMILES,Dicer inh
O=c1oc(-c2c(F)cccc2F)nn1-c1cc(C(F)(F)F)ccn1,0.45
CC1(C)CC(=O)c2cnc(NC(=O)CSc3nc4ccccc4s3)nc2C1,1.38
Cc1ccccc1CSc1nc2c(c(=O)n(C)c(=O)n2C)n1C,5.15*
Cc1cccc(N=C(NO)c2ccccc2)c1,-3.79
COC(=O)C1=C(C)Nc2nnnn2C1c1cc(Br)ccc1OC (configuration not stated),-0.18
CCOC(=O)c1c[nH]c2c(OC)cccc2c1=O,1.59
O=C(Nc1ccccc1SCC(O)Cn1ccc2ccccc21)c1ccc(Cl)cc1 (configuration not stated),-0.91
CS(=NC(=O)c1ccc(Cl)cc1)c1ccc(OC(=O)c2ccc(Cl)cc2)cc1 (configuration not stated),1.09
NC(=O)c1c(C(F)(F)F)cccc1C(F)(F)F,-0.98
S=C(N/N=C/C=C/c1ccccc1)NC1CC2CC1C1C=CCC21 (configuration not stated),0.15
O=C(CSc1nc2sc3c(c2c(=O)[nH]1)CCCC3)NCCN1CCOCC1,3.88*
N/C(=N\NS(=O)(=O)c1ccccc1C(F)(F)F)c1ccccn1,0.57
CCOC(=O)c1sc(=S)n(C)c1C,2.89
CCOc1ccc(S(=O)(=O)Nc2cc(Cl)c3oc4c(c3c2)C(=O)CCC4)cc1,1.24
CC1CCc2oc3ccc(NS(=O)(=O)c4cccc5cccnc45)cc3c2C1 (configuration not stated),-0.24
CC1CC(C)(C)N(C(=O)CN2C(=O)CCC2=O)c2ccccc21 (configuration not stated),1.8
Cc1ccc(-n2c(=O)[nH]c3c(sc4nc(C)cc(C)c43)c2=O)cc1,3.39*
Cc1nnc(SCC(=O)Nc2ccc(F)c(F)c2)s1,2.37
CC1=C(C(=O)OCC2CCCO2)C(c2coc3ccc(Cl)cc3c2=O)C2=C(CC(C)(C)CC2=O)N1 (configuration not stated),3.19*
c1ccc(-c2noc(CSc3nnc(-c4cccs4)n3-c3ccccc3)n2)cc1,3.6*
COCCN1C(=O)c2oc3ccc(F)cc3c(=O)c2C1c1ccc(O)c(OC)c1 (configuration not stated),-0.93
CCOC(=O)c1c(NC(=O)c2ccc(F)cc2)c2cc([N+](=O)[O-])ccc2n1C,-1.19
CSc1ncccc1C(=O)NC(CC(C)C)C(=O)O (configuration not stated),-1.79
Oc1ccccc1/C=N/C(/N=C/c1ccccc1O)c1ccccc1O,0.33
CSc1ncccc1C(=O)Nc1ccc2c(c1)C(=O)OC2,-0.23
SMILES,Dicer inh
CCOCCOC(=O)C1=C(C)NC2=C(C(=O)CC(c3cccs3)C2)C1c1ccc(F)cc1 (configuration not stated),0.73
CCN(CC)CCn1c(NCc2ccco2)nc2ccccc21,3.81*
N#CC1=C(SCC(=O)Nc2ccc(Cl)cc2)NC(=O)CC1c1cccs1 (configuration not stated),-2.82
Cc1cccc2nc(-c3cccs3)oc(=O)c12,-1.31
CCCc1cnc(N2CCCN(C(=S)Nc3ccc(C)cc3C)CC2)nc1,-0.83
Clc1ccc(-c2nc3c4ccccc4ccn3c2CN2CCOCC2)cc1,-0.48
Cc1ccc(S(=O)(=O)/C(=N/Nc2cc(C(F)(F)F)cc(C(F)(F)F)c2)[N+](=O)[O-])cc1,0.29
Cc1ccc(OS(=O)(=O)c2cc(Cl)c(Cl)cc2Cl)c(Br)c1,-0.58
Cc1[nH]c2ccccc2c1C(=O)CSc1nnc(-c2cccs2)n1C,0.7
CSc1nc2ccccc2c(=O)n1CC(=O)C(C)(C)C,1.54
CCc1ccc(S(=O)(=O)N(C(=O)c2cccnc2)c2ccc3oc(=O)sc3c2)cc1,6.22*
Cc1cc(F)ccc1S(=O)(=O)N(C(=O)c1cccnc1)c1ccc2oc(=O)sc2c1,4.84*
Cc1ccc(-c2cc(Cc3cccn3-c3ccc(Cl)cc3)c(=O)[nH]n2)cc1,3.75*
N#CC1=C(N)Oc2n[nH]c(-c3ccccc3)c2C1c1ccc(Cl)cc1 (configuration not stated),-5.09
CCOC(=O)c1cnc2cc(C)[nH]n2c1=O,0.82
O=C(COc1ccccc1Br)c1ccc(O)cc1O,3.16*
Cc1ccc2c(C)nc(NC3=NCN(Cc4ccco4)CN3)nc2c1,-0.72
Cc1ccc(N)c(C(=O)Nc2ccc(Cl)cc2)c1,5.07*
Cc1csc2c(NC(C)C)ncnc12,1.25
Cc1nn(C)c(NNC(=O)c2ccccc2Cl)c1[N+](=O)[O-],0.46
Cc1ccc(-c2cc(=O)[nH]c(Nc3nc(C)c4ccccc4n3)n2)cc1,-1.16
CCN(Cc1c(C(=O)O)nnn1-c1nonc1N)c1ccccc1,2.64
CCSc1nc2c(c(=O)n1C)C1(CCCC1)Cc1ccccc1-2,6.18*
CSc1ccc(CN2CCN(CC3CC=CCC3)CC2)cc1 (configuration not stated),1.22
COC(=O)C1=C(C)NC2=C(C(=O)CC(C)(C)C2)C1c1ccc(Br)cc1 (configuration not stated),-0.33
SMILES,Dicer inh
NC(=O)CSc1nc2ccccc2c(=O)[nH]1,-0.39
CS(=O)(=O)c1sc(C#N)c2c1C(=O)CC(c1ccccc1)C2 (configuration not stated),5.69*
COC(=O)C1=C(C)NC2=C(C(=O)CCC2)C1c1cc([N+](=O)[O-])c(C)s1 (configuration not stated),-1.87
CC1CC(N2CNC(=S)NC2)CC(C)(C)C1 (configuration not stated),0.61
Cc1c(C)c(C)c(S(=O)(=O)Nc2ccc(Cl)cc2Cl)c(C)c1C,-0.12
O=C(NC1CC1)c1cc(F)cc2c1OCOC2,0.54
CCCc1c(C)[nH]c2[nH]n(-c3ccccc3)c(=O)c2c1=O,-5.2
Cc1cn(CCC(=O)Nc2nn(C)c3ccccc23)c2ccccc12,2.88
Cn1c(=O)[nH]c(=O)c2c1nc(N1CCNCC1)n2CC(O)COc1ccccc1 (configuration not stated),-1.17
Cc1ccc(S(=O)(=O)N2CCN(S(=O)(=O)N3CCOCC3)CC2)c(C)c1,-1.88
CSc1scc(-c2cccc(C(F)(F)F)c2)c1C#N,-2.49
N#Cc1c(SCC(=O)c2ccc([N+](=O)[O-])cc2)nsc1SCC(=O)c1ccc([N+](=O)[O-])cc1,0.7
c1ccc(-c2nn3c4cc(N5CCOCC5)ccc4nc3c3ccccc23)cc1,6.08*
CC(C)(C)c1ccc(C2=NNC(SCC(=O)c3ccc(Cl)cc3)=NN2)cc1,-0.55
O=C(COc1ccc2c(=O)c(Oc3ccccc3Cl)coc2c1)NC1CCCCC1,0.26
CCN(CC)CCn1c(NCc2ccncc2)nc2ccccc21,2.73
COc1cc2nc(NC(=O)c3ccco3)sc(=O)c2cc1OC,1.03
O=C(CN1C(=O)C(=O)c2ccccc21)Nc1ccccc1F,0.82
Cc1ccc(S/C(=C\N(C)C)C(=O)c2ccc(Cl)cc2)cc1,-0.64
